Assay outcomes: PubChem BioAssay, National Center for Advancing Translational Sciences (NCATS)
IL1B secr inh: inflammasome signaling inhibition, IL-1 beta readout | THP-1 LPS/ATP IL-1B secretion, AlphaLISA, 16 h; stronger effect = lower value | activity change, % at 57.5 µM | hit rate 4.7% among 360,000; in the data active means activity change below about -50%; inconclusive means mostly about -30% to -49%
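Secreted IL-1B measured by AlphaLISA bead assay after 16 h compound exposure of THP-1 cells; compounds (final up to 57.5 uM) added 1 h before LPS (250 ng/mL) and ATP (1.25 mM) stimulation; lower signal means less secretion.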
HT1080NT lethal: kills 2HG-producing HT-1080-NT fibrosarcoma cells; HT-1080-NT fibrosarcoma viability, CellTiter-Glo ATP luminescence, 48 h; AID 686970; Potency, µM (highest dose often 46.1 µM), without a hit: at the highest dose activity, negative = less viability, actives largely listed as cytotoxic; hit rate 1.6% among 360,000;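 further: NT is the 2HG producing partner of a matched IDH1 knockdown line; potency means the concentration at half of the fitted maximal effect; 0% = DMSO-treated cells and -100% = media-only wells without cells; nearly all actives have a fitted effect of over 55% in size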
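Toxicity toward the 2HG-producing NT line was scored as %Activity, normalised to DMSO and no-cell wells, from CellTiter-Glo luminescence after 48 hours' treatment.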
HT1080 IDH1KD tx: HT-1080 IDH1 knockdown cell toxicity (counter line) | HT-1080 IDH1 knockdown viability, ATP luminescence, 48 h | Potency, µM (series often up to 46.1 µM), inactives show at the top dose activity, negative = toxicity, hits mostly cytotoxic | hit rate 2% among 360,000;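 further: potency means the concentration at half of the fitted maximal effect; 0% = DMSO wells and -100% = cell-free medium wells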
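Viability of IDH1-knockdown HT-1080 fibrosarcoma cells was assessed by CellTiter-Glo after 48 h at 37 °C with titrated compound; concentration-effect curves were classified by fit quality and response size.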
TDP1 cell noCPT: qHTS for Inhibitors of human tyrosyl-DNA phosphodiesterase 1 (TDP1): qHTS in cells in absence of CPT. Potency, µM (highest dose often 46.2 µM), for inactives: at the highest dose activity change, negative = growth inhibition, actives largely listed as inhibitors. hit rate 15% among 420,000. DT40 Tdp1-/- hTDP1 cells, no CPT, ATP luminescence, 48 h; further: potency means the concentration at half of the fitted maximal effect; nearly all actives have a fitted effect of over 55% in size
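Readout: luminescence from CellTiter-Glo after 30 min in the dark at RT. Cells: DT40 Tdp1-/- with stable hTDP1, 400/well. Exposure: compounds alone, ≥48 hr, 37 °C.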
TDP1 cell CPT: DT40-hTDP1 cell growth loss with CPT; Potency, µM (series often up to 46.2 µM), for the others: at the top dose activity change, negative = growth inhibition, most hits filed as inhibitors; hit rate 12% among 420,000; chicken DT40 Tdp1-/-;hTDP1 cells + 20 nM CPT, ATP luminescence, 48 h; further: potency means the concentration at half of the fitted maximal effect; nearly all actives have a fitted effect of over 55% in size
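Cell growth measured by CellTiter-Glo luminescence after a minimum 48 h, 37 C compound exposure with 20 nM CPT in Tdp1-knockout DT40 cells stably expressing hTDP1, seeded 400/well; qHTS titration format.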
12-LOX inh: ALOX12 (human) lipoxygenase inhibition | purified 12hLO, xylenol orange hydroperoxide absorbance | P18054 | hit rate 1.1% among 580,000 | Potency, µM (doses to about 108 µM), for inactives: at the top dose activity change, negative = inhibition, usual class: inhibitors | AID 1671190; further: potency means the concentration at half of the fitted maximal effect
Target sequence (P18054 whole entry, looked up): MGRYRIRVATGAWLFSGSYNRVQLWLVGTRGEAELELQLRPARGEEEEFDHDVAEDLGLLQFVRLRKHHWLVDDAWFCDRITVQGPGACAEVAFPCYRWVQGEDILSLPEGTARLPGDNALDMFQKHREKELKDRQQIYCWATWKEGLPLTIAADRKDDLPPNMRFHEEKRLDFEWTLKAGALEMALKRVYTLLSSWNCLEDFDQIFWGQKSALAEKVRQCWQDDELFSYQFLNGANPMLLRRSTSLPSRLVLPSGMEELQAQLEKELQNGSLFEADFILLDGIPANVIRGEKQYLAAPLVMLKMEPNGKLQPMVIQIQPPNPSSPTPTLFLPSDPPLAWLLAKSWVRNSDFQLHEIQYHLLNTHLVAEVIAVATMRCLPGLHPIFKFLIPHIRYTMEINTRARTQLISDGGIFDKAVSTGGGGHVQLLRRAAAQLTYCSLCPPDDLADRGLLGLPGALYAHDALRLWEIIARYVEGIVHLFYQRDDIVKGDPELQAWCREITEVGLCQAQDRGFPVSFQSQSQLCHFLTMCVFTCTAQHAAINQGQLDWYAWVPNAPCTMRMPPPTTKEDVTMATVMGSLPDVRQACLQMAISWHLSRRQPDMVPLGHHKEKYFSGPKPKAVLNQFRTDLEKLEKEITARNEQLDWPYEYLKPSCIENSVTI
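Purified human 12hLO at 150 nM in 25 mM Hepes, 0.01% Triton X-100, pH 7.0, preincubated 15 min at room temperature with compound. Reaction started with 40 uM arachidonic acid, 30 min at room temperature. Hydroperoxide measured by Fe-xylenol orange, 573/405 nm absorbance ratio.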
* hit, by the source's call; ? = inconclusive; . = no result given; [ ] = dose if it differs, or a comment. The sample as a whole holds a higher share of hits than the screen did. Unless noted, the call rests on the fitted dose curve; in most records, active means well fitted curve in the direction sought with a large enough effect; inconclusive means small, poorly fitted or top-dose-only effect, or another doubt; inactive means no such curve, though single readings can be large; an effect the other way counts as inactive or inconclusive. Unless noted, on the % scale 0 is the no-effect control and ±100 the full control effect.

SMILES | IL1B secr inh | HT1080NT lethal | HT1080 IDH1KD tx | TDP1 cell noCPT | TDP1 cell CPT | 12-LOX inh
COCCn1c(SCC(=O)Nc2ccc(S(N)(=O)=O)cc2)nc2ccccc21 | -6.8 | -4.9% | -0.7% | -22.9% | 0.4% | 57.1%
CCOC(=O)c1cnc2c(C)cc(Cl)cc2c1N1CCN(C)CC1 | -64.5* | 1.5% | 6.3% | ? | ? | -0.8%
Cc1ccc(Cc2c(-c3cccc(Br)c3)nc3ccc(Br)cn23)cc1 | 15.7 | 0.4% | 3.8% | -8.1% | -14.1% | 25.1µM*
Cc1ccc(F)cc1NC(=O)Cc1nc(-c2cccs2)oc1C | . | . | . | . | . | 7.9%
COCCNC(=O)c1ccc(-c2ccc(OC)cc2C)c2ccoc12 | -29.7 | -63.5% | -15.9% | ? | ? | 18.9%
CC(=O)CCc1oc2ccc(NC(C)=O)cc2c1-c1ccc(C)o1 | -13.1 | -13.1% | -11.2% | -19.5% | -1.1% | .
Cn1nc(C(F)(F)F)c(-c2ccc(Br)cc2)c1NC(=O)c1ccco1 | -2.9 | ? | -28.7% | ? | ? | 6.3%
COc1ccc(OC)c(C2CCCN2C(=O)CSc2nnnn2C2CCCCC2)c1 (centres undefined) | . | . | . | . | . | -3.9%
CCCCCCc1cc2cc(-c3nnc(-c4ccccc4O)o3)c(=O)oc2cc1O | 0.0 | -2.3% | -0.1% | 7.31µM* | 8.2µM* | 9.9%
CC(=O)c1ccc(N2CCN(C(=O)c3noc4c3CCc3sccc3-4)CC2)cc1 | . | . | . | . | . | -14.0%
COc1ccc(S(=O)(=O)N(CC(C)C)C2CCS(=O)(=O)C2)cc1C (centres undefined) | . | . | . | . | . | 2.5%
Cn1nc(C(F)(F)F)c2cc(C(=O)Nc3ccc(C(F)(F)F)cc3)sc21 | ? | ? | ? | 20.6µM* | ? | ?
c1ccc(COc2ccc(CNc3ccc(Oc4ccccc4)cc3)cc2)cc1 | . | . | . | . | . | 2.1%
COc1ccc(CCNC(=O)C2CCN(C(=O)c3cccs3)CC2)cc1 | 33.7 | 3.0% | 7.8% | -21.1% | -5.4% | -7.8%
COc1ccc(OC)c(-c2nc(C(=O)NC3CCN(Cc4ccccc4)CC3)cc3c2[nH]c2ccccc23)c1 | -14.6 | ? | ? | 11.6µM* | 10.3µM* | -21.9%
CCCCCC1CCCC(=O)O1 (centres undefined) | . | . | . | . | . | -4.4%[176 µM]
COc1ccc(-c2noc(N3CCC(C(=O)N(C)c4ccccc4)CC3)n2)cc1 | -2.7 | -11.2% | -4.5% | 29.1µM* | ? | 18.9%
COc1ccc(OCC(=O)N/N=C/c2cccc3cccnc23)cc1 | 128.2 | ? | ? | ? | ? | 420.9%
O=C(Cc1ccc([N+](=O)[O-])cc1)Nc1cc(C(F)(F)F)cc(C(F)(F)F)c1 | . | -27.3% | ? | 6.51µM* | 4.11µM* | 135.4%
CCOC(=O)[C@H]1[C@H]2COc3ccc(Cl)cc3[C@@H]2N2C(=O)CN(Cc3ccccc3)C(=O)[C@@]12C | -7.9 | 0.0% | 0.4% | 20.6µM* | ? | -4.6%
O=C1CCSC2(C(=O)N(Cc3ccc(F)cc3)c3ccccc32)N1c1cccc(F)c1 (centres undefined) | . | . | . | 3.66µM* | 5.17µM* | 0.0%
COc1ccccc1-c1noc(-c2ccc(N3CCN(c4ccccc4)CC3)c([N+](=O)[O-])c2)n1 | . | . | . | 13µM* | 23.1µM* | 0.0%
CCc1ccc(N2CN(Cc3cccnc3)Cn3c2nc(C)c(C)c3=O)cc1 | . | . | . | . | . | 19.4%
Cc1nc2nc(SCC(=O)NCCc3ccc(Cl)cc3)nn2c(C)c1Cc1ccccc1Cl | . | . | . | ? | ? | -9.0%
COC(=O)CNC(=O)Cc1c(C)n(C(=O)c2ccc(Cl)cc2)c2ccc(OC)cc12 | 23.5 | -12.3% | -11.4% | 0.7% | -24.7% | -4.0%
